Data published in PubChem BioAssay (NCATS).
Records with an inconclusive call do not appear. Unmarked numbers belong to inactive results. Calls come from the whole dose curve; as a rule, active = well fitted inhibition curve with a large enough effect; inconclusive = small, poorly fitted or top-dose-only effect; inactive = flat fitted curve, though single readings scatter.

biological target: Calcium and integrin-binding protein 1 (Homo sapiens) (UniProt Q99828); test: Primary qHTS for Identification of Calcium Integrin Binding Protein 1 (CIB1) Competitor (AID 1508620); conditions: CIB1-GST / FITC-alphaIIb peptide fluorescence polarization; series mostly up to 114 µM; activity change, negative = inhibition: at the top concentration; note: top concentration of the series differs between compounds
Sequence (Q99828 whole entry, looked up): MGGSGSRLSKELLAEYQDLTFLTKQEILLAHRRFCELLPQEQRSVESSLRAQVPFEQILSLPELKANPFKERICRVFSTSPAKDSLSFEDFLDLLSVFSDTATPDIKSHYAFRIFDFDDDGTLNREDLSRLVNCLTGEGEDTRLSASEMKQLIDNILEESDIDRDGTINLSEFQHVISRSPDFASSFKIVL
Summary of the method: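 Fluorescence polarization competition: GST-tagged CIB1 (1 uM final) preincubated with compound 15 min at room temperature, then FITC-labelled alphaIIb peptide (100 nM final) added. After 15 min at room temperature, polarization read at Ex 480/Em 540.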
% is set by controls: 0 for no effect and ±100 for the full control effect.

Row | Compound | activity change, negative = inhibition
1 | CC1=C(C(=O)O[C@@H]2O[C@H](COC3OCC(O)C(O)C3O)[C@@H](O)[C@H](O)[C@H]2O)C(C)(C)CCC1 (stereo not given in full) | 0.381% [at 57.7 µM]
2 | COc1cc(OC)c(/C=C/S(=O)(=O)Cc2ccc(OC)c(NCC(=O)O)c2)c(OC)c1 | -9.89%
3 | CC(=O)O[C@H]1C[C@@]2(C)[C@@H](CC[C@H]3[C@@]4(C)C=CC(=O)[C@@H](C)[C@@H]4[C@H](O)C(=O)[C@@]32C)/C1=C(/CCC=C(C)C)C(=O)O | 2.46% [at 57.7 µM]
4 | CCCC(=O)NCCc1csc(-c2ccc(Cl)cc2)n1 | -11.4%
5 | CC1(C)CC[C@]2(C(=O)O)CC[C@]3(C)C(=CCC4[C@@]5(C)CC[C@H](O[C@@H]6O[C@H](C(=O)O)[C@@H](O[C@@H]7OC[C@@H](O)[C@H](O)[C@H]7O)[C@H](O)[C@H]6O)C(C)(C)C5CC[C@]43C)C2C1O (stereo not given in full) | -4.31% [at 30.2 µM]
6 | COc1ccc(N2CCOCC2)c2sc(NC(=O)N3CCC(C)(O)CC3)nc12 | -5.25%
7 | N#Cc1c(Oc2ccc(F)c(NC(=O)Cc3cccc(C(F)(F)F)c3)c2)ccc2nc(NC(=O)C3CC3)sc12 | 3.39%
8 | Cc1nc(C)c(-c2ccc(C3CCC(CC(=O)O)CC3)cc2)nc1C(N)=O (stereo not given) | -0.975%
9 | CC(=O)O[C@H]1[C@@H](O)[C@H](O[C@H]2[C@@H]3C=CO[C@@H](O[C@H]4O[C@@H](CO)[C@H](O)[C@@H](O)[C@@H]4O)[C@@H]3[C@@]3(CO)O[C@@H]23)O[C@@H](C)[C@@H]1OC(=O)/C=C/c1ccccc1 | 2.14% [at 30.2 µM]
10 | C/C=C(\C)C(=O)OCC1OC(OC2OC(COC(=O)/C(C)=C/C)C(OC3OC(CO)C(OC(=O)/C(C)=C/C)C(OC(=O)/C(C)=C/C)C3O)C(O)C2O)C(O)C(O)C1OC1OC(CO)C(OC(=O)/C(C)=C/C)C(OC(=O)/C(C)=C/C)C1O (stereo not given) | 3.24% [at 30.2 µM]
11 | O=C(Nc1ccccc1-c1cn2c(CN3CCNCC3)csc2n1)c1ccc2ccccc2n1 | -6.04%
12 | COc1ccc(C2(O)CCC(N3CC[C@@H](NC(=O)CNC(=O)c4cccc(C(F)(F)F)c4)C3)CC2)cn1 (stereo not given in full) | 4.55%
13 | COc1cc(O)cc(C)c1C(=O)OC1C(CO)OC(OC2C(O)C(O)C(O)C(O)C2O)C(O)C1O (stereo not given) | -7.58% [at 57.7 µM]
14 | Nc1nc(-n2cc(C(=O)O)c(=O)c3cc(F)c(N4CC(O)C4)c(Cl)c32)c(F)cc1F | -7.54% [at 57.7 µM]
15 | COc1cc(NC(=O)Nc2cccc(CNC(=O)O[C@H]3CCOC3)c2)ccc1-c1cnco1 | -5.47%
16 | C/C1=C\C[C@]2(C)C(=O)C(O)=C([C@H](C)CO)[C@H]2C/C=C(\C)[C@@H](O)CC/C(C)=C/CC1 | 0.773% [at 57.7 µM]
17 | COc1cc([C@H]2c3cc(O)c(OC)cc3C[C@@H](CO[C@@H]3O[C@H](CO)[C@@H](O)[C@H](O)[C@H]3O)[C@@H]2CO)ccc1O | 0.877% [at 57.7 µM]
18 | [N-]=[N+]=N[C@]1(CO)O[C@@H](n2ccc(=O)[nH]c2=O)[C@@H](O)[C@@H]1O | 4.17%
19 | CC1=C(C(=O)O)/C(=C\CO[C@@H]2O[C@H](CO)[C@@H](O)[C@H](O)[C@H]2O)C(OC(=O)/C=C/c2ccc(O)cc2)C1 (stereo not given in full) | -3.79% [at 57.7 µM]
20 | CC(=O)CCC1=C(C)C(O[C@@H]2O[C@H](CO)[C@@H](O)[C@H](O)[C@H]2O)C(O)CC1(C)C (stereo not given in full) | 2.55% [at 57.7 µM]

Row | Compound | activity change, negative = inhibition
21 | Nc1nc2c(c(=O)[nH]1)C[C@@H](CCc1ccc(C(=O)N[C@@H](CCC(=O)O)C(=O)O)cc1)CN2 | -10.5%
22 | CCC(O)(C(=O)OCc1ccccc1NC(=O)CCC(=O)O)C(C)O (stereo not given) | -1.78% [at 57.7 µM]
23 | N#C[C@@H]1CCCN1C(=O)CNC12CC3CC(CC(O)(C3)C1)C2 | 3.45%
24 | CC1=CC(=O)[C@]2(O[C@@H]3O[C@@H](C)[C@H](O)[C@@H](O)[C@H]3OC(=O)/C=C/c3ccccc3)C=CO[C@@H](O[C@@H]3O[C@H](CO)[C@@H](O)[C@H](O)[C@H]3O)[C@H]12 | -4% [at 30.2 µM]
25 | C[C@@H]1C[C@@H]([C@@H](O)C(C)(C)O)O[C@H]2C[C@@]3(C)C(=C12)C[C@H](O)[C@H]1[C@@]2(C)CCC(=O)C(C)(C)C2CC[C@@]13C (stereo not given in full) | -4.43% [at 57.7 µM]
26 | COc1cc(O)cc(C)c1C(=O)O[C@H]1[C@@H](OC(C)=O)[C@H](n2ccc(=O)[nH]c2=O)O[C@@H]1CO | -7.15% [at 57.7 µM]
27 | CC(=O)NC1=NN(C(C)=O)C(C)(c2ccccc2)S1 (stereo not given) | 2.56%
28 | O=C(/C=C\c1ccc(O)cc1)N[C@@H](Cc1ccc(O)cc1)C(=O)O | 3.37% [at 57.7 µM]
29 | CC(C)CC(=O)OC1OC=C(CO[C@@H]2O[C@H](CO)[C@@H](O)[C@H](O)[C@H]2O)C2CC(O)C(O)(CO)C12 (stereo not given in full) | 3.44% [at 57.7 µM]
30 | OC[C@H]1O[C@@H](O[C@H]2[C@H](OCCc3ccccc3)O[C@H](CO)[C@@H](O)[C@@H]2O)[C@H](O)[C@@H](O)[C@@H]1O | 0.664% [at 57.7 µM]
31 | NC1CCCCN(c2c(F)cc3c(=O)c(C(=O)O)cn(C4CC4)c3c2Cl)C1 (stereo not given) | 6.11% [at 57.7 µM]
32 | CC(=O)OC1C(=O)C2(C)C(O)CC3OCC3(OC(C)=O)C2C(OC(=O)c2ccccc2)C2(O)CC(OC(=O)C(O)C(NC(=O)c3ccccc3)c3ccccc3)C(C)=C1C2(C)C (stereo not given) | -0.745%
33 | O=C(CC(c1ccccc1)c1ccccc1)N1CCN(C(c2ccccc2)c2ccccc2)CC1 | -2.45%
34 | CCCOc1ccc(-c2nc(OC)c3ccccc3n2)cc1 | 3.62%
35 | C=C1C(=O)O[C@H]2C1[C@H](OC(=O)/C(=C/CO)COC(=O)/C(C)=C/CO)CC(=C)[C@@H]1CC(=O)[C@@H](C)[C@@H]12 (stereo not given in full) | -11.1% [at 57.7 µM]
36 | COC(=O)c1c(C)cc(OC(=O)c2c(C)cc(OC)cc2OC)cc1O[C@@H]1O[C@H](CO)[C@@H](O)[C@H](O)[C@H]1O | -9.73% [at 57.7 µM]
37 | CCOC(=O)C(CCc1ccccc1)NC1CSC(c2cccs2)CN(CC(=O)O)C1=O (stereo not given) | 1.65%
38 | CC(C)(C)Nc1nc2cc(Cl)c(Cl)cc2nc1S(C)(=O)=O | 4.03%
39 | CC(=O)NCC(=O)N1C2CCC1c1cc(Nc3ncc(C(F)(F)F)c(NC4CCC4)n3)ccc12 (stereo not given) | 1.68%
40 | C[C@@H]1CC[C@]2(C(=O)O)CC[C@]3(C)C(=CCC4[C@@]5(C)C[C@@H](O)[C@H](O)[C@@](C)(CO)C5CC[C@]43C)C2[C@]1(C)O (stereo not given in full) | 3.53% [at 57.7 µM]
